51 compounds from PubChem BioAssay AID434947 (Broad Institute, 2010) can be followed below.

The term EC50 denotes the concentration needed to bring the measured effect to its halfway point.

SMILES strings stand for the structures. Among all 2,200 compounds or so, about 15 (0.7%) were called active.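 The calls were made as follows: active = fitted half-maximal concentration for loss of luminescence signal no more than a set limit of log units above the top tested concentration; inconclusive = flat fit with 30 to 70% signal loss, or invalid fit; inactive = half-maximal concentration above that set limit.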 The full list was thinned out, with actives kept by preference. Where only a bound is given, the exact number is not on record here.

The nature of the assay: inhibitors of ADP-Glo detection reagents, dose response, artefact control for GSK3beta inhibitor project, biochemical, luminescence, cell-free, homogeneous (AID 434947).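 Also: kinase-free counter screen of ADP-Glo detection reagents for GSK3beta hits.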 Conditions: 5 uM ADP. A general note: ADP-Glo first removes unused ATP, then detects ADP through luciferase.
Consider `CN1CCN(c2nc(-c3ccccc3)nc(-c3ccccc3)c2C#N)CC1`, for which the EC50 is > 30 µM (inactive).
For the compound `Cc1cc(C)c(C)c(S(=O)(=O)Nc2ccccc2C(=O)NCCCn2ccnc2)c1C`, the EC50 was > 30 µM (inactive).
The same measure for `CC1=NN(C(=O)CCc2ccc3c(c2)OCO3)C(O)(C(F)(F)F)C1` (stereo unspecified): > 30 µM (inactive); for `Cn1c(=S)n(CCC(=O)O)c2ccccc21`: > 30 µM (inactive).
For the compound `O=C(Nc1ccccc1)Nc1ccncc1`, the EC50 is > 30 µM (inactive).
The same measure for `Cc1ccc(NC(=O)CSCc2ccc(F)cc2)cc1`: > 30 µM (inactive); for `CCC(C)Nc1nc(N)c([N+](=O)[O-])c(NCc2ccccc2)n1` (stereo unspecified): > 30 µM (inactive); for `Cc1cc(NC(=O)CSc2nnc(C3CC3)n2Cc2ccccc2)no1`: > 30 µM (inactive).
The same measure for `CCOC(=O)c1nnn(-c2nonc2N)c1CN(CC)CC`: > 30 µM (inactive).
Take `COc1ccc2occ(C(=O)c3cccs3)c2c1`: the EC50 is > 30 µM (inactive).
The same measure for `CC(OC(=O)c1nsc(Cl)c1Cl)C(=O)NCc1ccco1` (stereo unspecified): > 30 µM (inactive).
The same measure for `CN(C)Cc1c(O)ccc2c(=O)c(-c3ccccc3)c(C(F)(F)F)oc12`: > 30 µM (inactive).
For the compound `Cc1csc(SCC(=O)Nc2ccc(Cl)cn2)n1`, the EC50 was > 30 µM (inactive).
For the compound `CCc1nnc(NC(=O)c2cc(-c3ccccc3)nn2-c2ccccc2)s1`, the EC50 was > 30 µM (inactive).
The value for `CCCCn1nc(NC(=O)CCC)c2cc3cc(OC)ccc3nc21` was > 30 µM (inactive); that for `Cc1ccnc(SCCn2c(N3CCOCC3)nc3c2c(=O)[nH]c(=O)n3C)n1` was > 30 µM (inactive).
The value for `CCCNC(=O)c1ccc(Cl)cc1Cl` was > 30 µM (inactive); that for `CN(Cc1c(C(=O)N/N=C/c2ccccc2F)nnn1-c1nonc1N)c1ccccc1` was > 30 µM (inactive); that for `Cc1cc(C(=O)OCCN2C(=O)c3ccccc3C2=O)c2ccccc2n1` was > 30 µM (inactive).
The same measure for `Cc1ccc(S(=O)(=O)/N=C2/NC(=O)/C(=C/c3ccccc3)S2)cc1`: > 30 µM (inactive); for `CSc1nc(C)cc(-n2ccc(=O)[nH]c2=O)n1`: > 30 µM (inactive).
Consider `Cc1cc(C(=O)c2ccccc2)c(NC(=O)CN2CCOCC2)s1`, for which the EC50 is > 30 µM (inactive).
Take `COc1ccc(-c2cc(C(=O)N3CCN(C(=O)c4ccco4)CC3)[nH]n2)cc1`: the EC50 is > 30 µM (inactive).
Regarding `Cc1cnc(C(=O)OCC(=O)N2c3ccccc3CC2C)cn1` (stereo unspecified), the EC50 was > 30 µM (inactive).
The value for `CC(C(=O)NCc1ccccc1)n1cc([N+](=O)[O-])cn1` (stereo unspecified) was > 30 µM (inactive).
As for `COc1cc(OC)c(OC)cc1CNCC1COc2ccccc2O1` (stereo unspecified), the EC50 was > 30 µM (inactive).
The value for `CC(C)OCCCN1CN(S(=O)(=O)c2cccc(Cl)c2)c2nc3ccccc3nc21` was > 30 µM (inactive); that for `Cn1c(SCC(=O)NC2CCCCC2)nnc1-c1ccccn1` was > 30 µM (inactive).
For the compound `Cc1nn(-c2ccccc2)c2c1cc1c(=O)n(C)c(=O)nc-1n2-c1ccccc1F`, the EC50 is > 30 µM (inactive).
The same measure for `NS(=O)(=O)c1cc(C(=O)N=Nc2c(O)[nH]c3ccccc23)ccc1Cl`: > 30 µM (inactive); for `COc1cccc(C2C3=C(CCCC3=O)Nc3[nH]n(-c4ccccc4)c(=O)c32)c1` (stereo unspecified): > 30 µM (inactive); for `CCN(CC)Cc1c(O)ccc2occ(C(=O)c3ccc(OC)cc3)c12`: > 30 µM (inactive).
The same measure for `COCCN(CC(=O)NCc1ccc(F)cc1)C(=O)CCC(=O)Nc1ccccn1`: > 30 µM (inactive); for `CCCCC(CC)C(=O)Nc1ncc([N+](=O)[O-])s1` (stereo unspecified): > 30 µM (inactive); for `Cc1[nH]nc2c1C(c1ccc(N(C)C)cc1)C1=C(CC(C)(C)CC1=O)N2` (stereo unspecified): > 30 µM (inactive).
The value for `COc1ccc(-c2nn(-c3ccccc3)cc2C(=O)O)cc1` was > 30 µM (inactive).
In the case of `Cc1ccc(S(=O)(=O)NCC2COc3ccccc3O2)cc1` (stereo unspecified), the EC50 was > 30 µM (inactive).
As to `CN(c1ncnc(N)c1[N+](=O)[O-])C1CCCCC1`, the EC50 is > 30 µM (inactive).
The value for `CC(C)CCSc1nnc(N)s1` was > 30 µM (inactive); that for `CCOC(=O)c1nnn(CC(=O)Nc2cccc(OC)c2)c1C(=O)OCC` was > 30 µM (inactive); that for `CCC(=O)Nc1ccc(Nc2nc(C)c([N+](=O)[O-])c(Nc3ccc(NC(=O)CC)cc3)n2)cc1` was > 30 µM (inactive).
The same measure for `Cc1ccc(-c2cc(C(=O)NCCc3ccccn3)c3ccccc3n2)c(C)c1`: > 30 µM (inactive); for `O=c1c2ccccc2cnn1-c1nc2ccccc2[nH]1`: 25.9 µM (active); for `Cc1ccc(C(=O)O/N=C(\N)c2ccccn2)c(Cl)c1`: 26.6 µM (active).
The same measure for `O=C(Nc1ccnn1C1CCN(Cc2cccc(OCCO)c2)CC1)C1CCCC1`: > 30 µM (inactive); for `Cc1nc(NCCCn2ccnc2)c2ccccc2n1`: > 30 µM (inactive); for `COC(=O)c1nnn(-c2nonc2N)c1CSc1ccc(Cl)cc1`: > 30 µM (inactive).
On to `Clc1ccc(-c2nnc(-c3ccccc3)c(N3CCSCC3)n2)cc1`, for which the EC50 was > 30 µM (inactive).
The value for `COc1ccc(C(=O)c2sc(Nc3ccccc3)nc2N)cc1` was > 30 µM (inactive); that for `CC1(C)CC2CC(C)(CN2S(=O)(=O)c2ccc(C(=O)Nc3ccc(Cl)c(S(=O)(=O)N4CCOCC4)c3)cc2)C1` (stereo unspecified) was > 30 µM (inactive); that for `Cc1ccc(SCC(=O)N2CC(C)OC(C)C2)cc1` (stereo unspecified) was > 30 µM (inactive).
